Data on 4 molecules can be found in PubChem BioAssay (NCI).

The structures appear in SMILES notation. Several values for one entry are separate records, joined by “and”; a condition that tells them apart may be missing. Equal entries are not always repeated. This is part of a sample that, as a whole, favours compounds with a hit. Of some 83,000 tested, about 20% had one in any assay.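 Plates (96-well) were seeded with cells, treated with compound at one concentration, and incubated for 48 hours before percent growth was determined.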 Activity calls are given as the source filed them. The calls were made as follows: active = growth percent below 10; inactive = the rest.

The test system of this assay is MCF7 breast. Kind of assay: NCI-60 one-dose screen, 48 h (100 = growth as untreated, 0 = no growth, -100 = all killed). The conditions noted are these: 10 µM unless noted.
With `CC(=O)O[C@@H]1C[C@@]2(C)[C@@H]3CC=C4[C@@H](C[C@H](O)C(=O)C4(C)C)[C@]3(C)C(=O)C[C@]2(C)[C@H]1[C@@](C)(O)C(=O)/C=C/C(C)(C)OC(C)=O`, the growth is -52.5% [100 µM] (active) and -100% [100 µM] (active).
Next, `CC12NC(=C(C#N)C#N)C(C#N)=C3NC(N)=C(C#N)C(=C31)Oc1ccccc12` (centres undefined): 17.3% [100 µM] (inactive) and -45.9% [100 µM] (active).
The result for `C/C(Cl)=N/OC(=O)Nc1ccc(S(N)(=O)=O)c(C)c1` reads -72.4% [100 µM] (active) and -89.8% [100 µM] (active).
Next, `N#Cc1c(=N)cc2c3ccccc3oc3c(C#N)c(N)[nH]c1c32`: 74.3% [100 µM] (inactive) and 24.3% [100 µM] (inactive).
